From PubChem BioAssay (Tox21) come the findings set out here.

Results filed as inconclusive are left out. Values without a mark were called inactive. Active and inactive are the calls of the source. Calls come from the whole dose curve; as a rule, active = well fitted cell-killing curve with a large enough effect in the repeat runs; inconclusive = weak or mixed curves, or effect the other way; inactive = no such curve, though single readings can be large or run the other way.
% is set by controls: 0 for no effect and ±100 for the full control effect.

The first assay can be described thus: qHTS assay to identify small molecule antagonists of the glucocorticoid receptor (GR) signaling pathway - cell viability counter screen (AID 720693). Note: nearly all actives have a fitted effect of over 55% in size. The note with it: GR-bla HeLa viability, CellTiter-Glo luminescence, 18 h, with 5 nM dexamethasone present; series mostly up to 58.5 µM; viability change, negative = cytotoxic: at the top concentration.
For `C=CCCCCCCCCC=O`, the “viability change, negative = cytotoxic” value is 0.993%.
Take `Nc1c2c(nc3ccccc13)CCCC2O` (stereo not drawn): the “viability change, negative = cytotoxic” value was -6.32%.
For the molecule `CC(C)c1cc2c(cc1S(=O)(=O)O)[C@@]1(C)CCC[C@@](C)(C(=O)O)[C@@H]1CC2`, the “viability change, negative = cytotoxic” value was 15%.
Turning to `C[N+](C)(C)CC(O)CC(=O)[O-]` (stereo not drawn), the “viability change, negative = cytotoxic” value was -8.46%.
Still for that read-out and setting: the result for `CCC=O` reads -12.8% [at 78.9 µM]; that for `CN1CCN(c2cc3c(cc2F)c(=O)c(C(=O)O)cn3-c2ccc(F)cc2)CC1`, 3.85%.
Regarding `C=C1CC[C@H]2C[C@@H]1C2(C)C`, the “viability change, negative = cytotoxic” value was -1.04%.
The same measure, in the same setting: as for `Cc1c(NC(C)C)c(=O)n(-c2ccccc2)n1C`, the figure is 11.1%; as for `NS(=O)(=O)c1ccc(C(=O)O)cc1`, -2.47%; as for `COC(=O)[C@@H](N)Cc1ccc(O)c(O)c1`, -0.244%.
The same measure, in the same setting: the result for `COc1nc(N)nc2c1ncn2[C@@H]1O[C@H](CO)[C@@H](O)[C@@H]1O` reads 0.862%.
For `CCOC(=O)C(=O)OCC`, the “viability change, negative = cytotoxic” value is -0.599%.
Regarding `CCCCCCOC(=O)CCCCC(=O)OCCCCCC`, the “viability change, negative = cytotoxic” value is 9.52%.
In the case of `O=C(O)Cc1ccc(CCNS(=O)(=O)c2ccc(Cl)cc2)cc1`, the “viability change, negative = cytotoxic” value was 11.2%.

A further assay is described as follows: qHTS assay for identifying genotoxic compounds that show differential cytotoxicity against isogenic chicken DT40 cell lines with known DNA damage response pathways - wild type cell line (AID 743012). Note: nearly all actives have a fitted effect of over 60% in size. Note: potency is the fitted concentration of half-maximal effect. The note with it: DT40 wild type chicken cells viability, CellTiter-Glo, 40 h; series mostly up to 68.4 µM; activity change, negative = cytotoxicity: at the top concentration. The procedure, abridged: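 Parental DNA repair-proficient DT40 cells, 300 per well, were pre-incubated ~0.5 h at 37 C/5% CO2, pin-dosed with compounds in DMSO, then incubated 40 h. Viability was read as CellTiter-Glo luminescence after 30 min at room temperature.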
For orientation: qHTS replaces the single test concentration by a dilution series.
Regarding `Cc1[nH]c(=O)c(C#N)cc1-c1ccc2nccn2c1`, the “activity change, negative = cytotoxicity” value was 8.33%.
In the case of `N=C(N)c1ccccc1`, the “activity change, negative = cytotoxicity” value was -0.614%.
On to `NCCc1cnc[nH]1`, for which the “activity change, negative = cytotoxicity” value was 6.73%.
The same measure, in the same setting: the result for `COc1c(N2C[C@@H]3CCCN[C@@H]3C2)c(F)cc2c(=O)c(C(=O)O)cn(C3CC3)c12` reads 8.19%; that for `CCO/C([O-])=N/c1c[n+](N2CCOCC2)no1`, 4.32% [at 31.4 µM]; that for `Brc1c(NC2=NCCN2)ccc2nccnc12`, -19.4%.
Same read-out and setting: the result for `CCOC(=O)[C@H](CCc1ccccc1)N[C@@H](C)C(=O)N1[C@H](C(=O)O)C[C@@H]2CCC[C@@H]21` reads 5.49%.
For the molecule `Nc1nc2c(ncn2COC(CO)CO)c(=O)[nH]1`, the Potency is 2.85 µM (active).
Regarding `CN1CC(=O)NC1=N`, the “activity change, negative = cytotoxicity” value is 4.63%.
Same read-out and setting: as for `Cc1cccn2c(=O)c(-c3nnn[nH]3)cnc12`, the figure is 12.7%; as for `C[N+](C)(C)CC(O)CC(=O)[O-]` (stereo not drawn), -11%.
For the molecule `CN1CCN(c2cc3c(cc2F)c(=O)c(C(=O)O)cn3-c2ccc(F)cc2)CC1`, the Potency is 23.7 µM (active).
Consider `C=C1CC[C@H]2C[C@@H]1C2(C)C`, for which the “activity change, negative = cytotoxicity” value is -15.5%.
For the molecule `Cc1c(NC(C)C)c(=O)n(-c2ccccc2)n1C`, the “activity change, negative = cytotoxicity” value is 8.85%.
As to `NS(=O)(=O)c1ccc(C(=O)O)cc1`, the “activity change, negative = cytotoxicity” value is 13.9%.
As to `COC(=O)[C@@H](N)Cc1ccc(O)c(O)c1`, the Potency is 29.8 µM (active).
Take `COc1nc(N)nc2c1ncn2[C@@H]1O[C@H](CO)[C@@H](O)[C@@H]1O`: the “activity change, negative = cytotoxicity” value was 19.2%.
Same read-out and setting: as for `CCOC(=O)C(=O)OCC`, the figure is -7.37%; as for `CCCCCCOC(=O)CCCCC(=O)OCCCCCC`, -2.23%.
